From PubChem BioAssay (NCI) come the findings set out here.

Test in all cases: NCI-60 one-dose screen, 48 h (100 = growth as untreated, 0 = no growth, -100 = all killed)
Details in all cases: 10 µM unless noted

For assay [1], the system named is SK-MEL-2 melanoma.
The subject of assay [2] is EKVX NSCLC.
The subject of assay [3] is SN12C renal.
Assay [4] deals with UO-31 renal.
Assay [5] relates to TK-10 renal.
Assay [6] has as its system ACHN renal.
Assay [7] has as its system CAKI-1 renal.
Assay [8] relates to A498 renal.
Assay [9] concerns MOLT-4 leukemia.
The test system of assay [10] is SR leukemia.
For assay [11], the system named is RPMI-8226 leukemia.
Assay [12] deals with OVCAR-8 ovarian.
In assay [13] the test system is OVCAR-5 ovarian.
The subject of assay [14] is OVCAR-4 ovarian.
For assay [15], the system named is SK-OV-3 ovarian.
Assay [16] concerns IGROV1 ovarian.
The test system of assay [17] is OVCAR-3 ovarian.
Assay [18] deals with HS 578T breast.
In assay [19] the test system is NCI/ADR-RES ovarian.

Each structure is given as a SMILES string. The panel holds about 83,000 compounds, 20% with a hit somewhere; the sample as a whole holds those more often.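 Negative percent growth values reflect cell death: -40 means 40% of the cells present at the start died, and -100 means all died.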 Values without a mark were called inactive. The source made the active and inactive calls. How the source made its calls: active means growth percent below 10; inactive means the rest.

On to `COC(=O)c1c2c(c(C)[n+]([O-])c1C)C(=O)C(NCc1ccc(F)cc1)=CC2=O`, for which the growth was 30.6% in assay [1]; 58.8% in [2]; -2.05% (active) in [3]; 71.9% in [4]; 81.4% in assay [5]; 48.3% in assay [6]. The growth is 50.7% in [7]; 98.6% in assay [8]; -19.6% (active) in [9]; 9.28% (active) in [10]; 26.9% in assay [11]; -5.16% (active) in [12]. The growth is 46.2% in assay [13]; -38.5% (active) in assay [14]; 84.1% in assay [15]; 17.6% in [16]; -21% (active) in [17]; 82.6% in assay [18]. The growth in assay [19] was 10%.

For the compound `N#Cc1nc2c(S(=O)(=O)c3ccc(Cl)cc3)c(N)n(Nc3cccc(Cl)c3)c2nc1C#N`, the growth in [1] was 121%; in assay [2], 33.3%; in assay [3], 56.8%; in assay [4] it was 63%; in assay [5], 36.3%; in [6], 67.7%. The growth in assay [7] was 88.5%; in assay [8], 49.2%; in [9] it was 49.5%; in [10], -6.78% (active); in [11], 3.39% (active); in assay [12], 24%. In addition, the growth in [13] was 68.4%; in assay [14], 42.6%; in [15], 50.2%; in assay [17], 59.4%; in [18], 31.2%; in [19] it was 79.6%.

For `Cc1cccc(-c2nc(N(C)c3ccc4ncsc4c3)c3ccccc3n2)n1`, the growth is 85.1% in assay [1]; 85% in [2]; 93.6% in assay [3]; 77.7% in [4]; 105% in [5]; 94.6% in [6]. The growth in [7] was 77.5%; in assay [8], 78.8%; in assay [9], 76.4%; in assay [10], 17.3%; in assay [11], 50.1%; in assay [12] it was 91.2%. Besides, the growth is 108% in [13]; 85.7% in assay [14]; 96.6% in assay [15]; 68.9% in [16]; 62.6% in assay [17]; 103% in assay [18]. For the same compound, the growth in assay [19] is 58.5%.

As to `CC/C=C\C[C@H](O)C/C=C1/C(=O)C=C[C@@H]1C/C=C\CCCCO`, the growth was 62.5% in assay [1]; 69.3% in [2]; -15.9% (active) in assay [3]; -74.2% (active) in assay [4]; 5.32% (active) in assay [5]; -69.3% (active) in [6]. In addition, the growth in [7] was 0.105% (active); in [8], 100%; in assay [9] it was 8.39% (active); in [10], -5.23% (active); in assay [11], -12.9% (active); in [12] it was -27.5% (active). The growth in assay [13] is 39.2%; in assay [14], 49.7%; in assay [15], 83.2%; in assay [16] it was 15.5%; in assay [17], 2.43% (active); in assay [18], 75.6%. The growth in [19] is 9.46% (active).

As for `O=C(N/N=C/c1ccncc1)c1ccc(C(F)(F)F)nc1Nc1cccc(C(F)(F)F)c1`, the growth in assay [1] is -10.9% (active); in assay [2] it was 18.4%; in assay [3], 37.7%; in assay [4] it was 8.19% (active); in [5], 16.8%; in [6], 17.1%. The growth in assay [7] is 6.02% (active); in assay [8], 35.3%; in assay [9], 6.05% (active); in assay [10], 2.02% (active); in assay [11], -64.1% (active); in assay [12], -4.88% (active). For the same compound, the growth in assay [13] is 24.7%; in [14], -0.699% (active); in assay [15] it was 32.1%; in assay [16], -35.9% (active); in assay [17], 1.03% (active); in assay [18], 44.4%. In assay [19], the growth is -10.7% (active).

`CC(=O)[C@@H]1CC[C@]2(COS(=O)(=O)c3ccc(C)cc3)CC[C@]3(C)[C@H](CC[C@@H]4[C@@]5(C)CCCNC(C)(C)[C@@H]5CC[C@]43C)[C@@H]12`: the growth in assay [1] is 105%; in assay [2], 94%; in assay [3], 78%; in assay [4], 66.3%; in [5] it was 106%; in assay [6], 87.1%. Also, the growth in assay [7] was 82.7%; in assay [8], 85.9%; in [9], 21.9%; in [10], -24.6% (active); in [11] it was 46.4%; in assay [12], 84%. For the same compound, the growth in assay [13] was 81%; in assay [14] it was 60.6%; in assay [15] it was 91.1%; in assay [16], 58.2%; in assay [17], 88.1%; in [18] it was 81.7%. Besides, the growth in assay [19] is 78.8%.

Consider `Nc1nc(N)c2c(n1)NC(c1ccccc1)C1CCc3ccccc3C1=N2` (stereo not given), for which the growth in assay [1] was 86.6%; in assay [2], 39.2%; in [3], 66%; in [4] it was 55.9%; in assay [5] it was 36%; in assay [6], 39.3%. In addition, the growth in assay [7] was 34.1%; in assay [8], 42.5%; in assay [9], 15.1%; in assay [10], 19.3%; in assay [11], 24.5%; in [12] it was 64.9%. For the same compound, the growth in assay [13] was 112%; in [14] it was 27.3%; in assay [15], 57.9%; in assay [16], 92.2%; in assay [17] it was 38.4%; in assay [18] it was 71.2%. Also, in assay [19], the growth is 23.9%.

Take `C=C1C(=O)O[C@H]2[C@H]1CC/C(COC(=O)C(=O)c1cn(C)c3ccc(OC)cc13)=C\CC[C@@]1(C)O[C@@H]21`: the growth is -47.2% (active) in [1]; -17.4% (active) in assay [2]; -51% (active) in assay [3]; -91.9% (active) in assay [4]; -61.4% (active) in assay [5]; -57.8% (active) in assay [6]. Besides, the growth in assay [7] is -43.6% (active); in [8] it was -99.5% (active); in assay [9], -16.6% (active); in [10] it was 2.42% (active); in [11], -37.5% (active); in [12], -9.07% (active). Besides, the growth was -18.9% (active) in assay [13]; 20.3% in assay [14]; -11.6% (active) in assay [15]; -67.7% (active) in assay [16]; 3.23% (active) in assay [18]; 7.43% (active) in assay [19].
